High-throughput results deposited in PubChem by Center for Chemical Genomics, University of Michigan.
Dicer processing = human Dicer pre-microRNA cleavage inhibition; 6% of 47,000 active; cat-ELCCA pre-miR-21 Dicer processing, chemiluminescence; stronger effect = higher value; z-score at 25 µM; Q9UPY3; in the data active = z-score above about 3, passing the limit was not always enough;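 also: plate controls were vehicle for no effect and no enzyme for full effect; higher signal means more uncleaved substrate so more Dicer inhibition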
* hit, by the source's call. Many of the other results were omitted from the sample, so hits are more common in it than they were.

SMILES	Dicer processing
COc1ccc(C2C(C#N)=C(N)Oc3n[nH]c(-c4ccccc4)c32)c(OC)c1 (stereo not given)	-4.28
O=C(COc1ccccc1)NC1C(=O)N2C(C(=O)O)=C(Cl)CSC12 (stereo not given)	-0.43
Cc1ccccc1Cn1c(NCC2CCCO2)nc2c1c(=O)n(C)c(=O)n2C (stereo not given)	1.66
O=C(c1ccco1)c1cn(CCOc2ccccc2)c2ccccc12	-0.39
Cc1cc(C)nc(Nc2n[nH]c(Cc3ccccc3)n2)n1	0.13
CCOC(=O)c1c(Nc2ccccc2OC)sc(C(=O)c2ccccc2)c1N	-0.29
CC12CN3CC(C)(CN(C1)C3c1ccc(O)cc1O)C2 (stereo not given)	2.64
CC(C)(C)C(=O)O/N=C(/c1cccs1)C(C)(C)C	0.1
CCOC(=O)c1ccc(N)c(N)c1	3.42*
CCOC(=O)/C(C#N)=C/NN(C)c1ccc(C(F)(F)F)cc1[N+](=O)[O-]	-0.69
CCOC(=O)C1=C(C)NC2=C(C(=O)CCC2)C1c1ccc(OCC)cc1 (stereo not given)	-0.51
CCC(CC)C(=O)Nc1nc2c(s1)C(=O)CC(C)(C)C2	0.05
CCCCCOC(=O)C1=C(C)NC2=C(C(=O)CCC2)C1c1ccccc1OCCC (stereo not given)	0.33
CNS(=O)(=O)c1ccc2c(c1)Cc1cc(S(=O)(=O)NC)ccc1-2	0.52
N#CC1=C2N=C(N)c3ccccc3N2C2=C(C(=O)CCC2)C1c1ccc(F)cc1 (stereo not given)	0.21
N#C/C(=N\OC(=O)c1ccc(C(F)(F)F)cc1)S(=O)(=O)c1cccs1	5.45*
O=C(c1ccccc1)c1cc2c(cc1Br)OCCO2	-0.01
Cc1ccc(N2C(=O)C3C4c5ccccc5C(C(=O)O)(c5ccccc54)C3C2=O)c(Br)c1 (stereo not given)	-0.81
Cc1ccc(C2C(C#N)=C3N=C(N)c4ccccc4N3C3=C2C(=O)CCC3)cc1 (stereo not given)	2.55
O=C(O/N=C1\CCCc2[nH]c3ccccc3c21)c1ccc(Cl)cc1Cl	0.99
CCOC(=O)N1CCN(S(=O)(=O)c2ccc(Cl)cc2)CC1	2.87
ON=C1c2cc(Br)ccc2-c2ccc(Br)cc21	-0.61
Cc1ccnc(N=C2c3ccccc3CN2c2cc(C)ccn2)c1	-0.2
Cc1cccc(Cl)c1NC(=S)NC1CCCC1	-0.44
CCOC(=O)c1ccc2nc(C)c(C)nc2c1	4.76*
SMILES	Dicer processing
O=C1CN(S(=O)(=O)c2ccccc2)C(c2ccccc2)c2cc(Br)ccc2N1 (stereo not given)	0.35
Cc1oc2cc(O)ccc2c(=O)c1Oc1ccccc1Br	3.54*
CC1CN=C(N(CCc2ccccc2)C(=O)Nc2cccc(Cl)c2)S1 (stereo not given)	-0.7
COc1cc(C)c(Cl)cc1S(=O)(=O)n1ccnc1C(C)C	0.84
CC(C)NC(=O)c1nn2c(c1Cl)NC(c1ccc(Br)cc1)CC2C(F)(F)F (stereo not given)	-0.28
Cc1ccc(S(=O)(=O)N2CCCC3(CCCCC3)C2)cc1	0.92
O=C(c1cc2n(n1)C(C(F)(F)F)CC(c1ccc(Cl)cc1)N2)N1CCCCC1 (stereo not given)	1.75
Cc1cc(-c2nn(C)c(=O)c3ccccc23)cc(C)c1OC(=O)c1ccc(C(F)(F)F)cc1	-1.09
Cc1cc(C2CCCCC2)ccc1O	5.63*
O=C1CSC(c2cccnc2)N1CCc1ccc(Cl)cc1 (stereo not given)	6.47
CCCCCOC(=O)C1=C(C)NC2=C(C(=O)CC(C)(C)C2)C1c1cc2c(cc1Cl)OCO2 (stereo not given)	-0.71
CCOc1ccc2nc(SCC(=O)Nc3ncccn3)sc2c1	0.87
Cc1nn(S(=O)(=O)c2ccc(Cl)cc2)c(C)c1Cc1c(Cl)cccc1Cl	-0.89
Cc1ccc(C(=O)/C(C#N)=C/c2cc(C(=O)c3ccc(Cl)cc3)cn2C)cc1	-0.48
Nc1ccccc1C(=O)N/N=C/C=C/c1ccccc1	0.15
COCCCNC(=S)NNC(=S)Nc1cccc(C(F)(F)F)c1	0.98
N/C(=N\NC(=O)Nc1ccc(Cl)cc1)c1ccccn1	6.58
Clc1ccc(CN2CCN(C3CCCCC3)CC2)cc1	-2.45
Cc1onc(-c2c(Cl)cccc2Cl)c1C(=O)NC(C)(C)C	-0.74
CCN(c1nc(C)cc(OC)n1)S(=O)(=O)c1ccc(C)cc1	2.13
O=C1C2ON(c3ccccc3)C(c3ccncc3)C2C(=O)N1c1cccc(Cl)c1 (stereo not given)	0.39
CCCCCc1nc2ccccc2[nH]1	0.58
c1ccc(-c2nnc3sc(-c4ccco4)nn23)cc1	3.01*
O=C(Cc1ccccc1)c1ccc(Cl)cc1	-0.54
CC(=O)OCC1=C(C(=O)O)N2C(=O)[C@@H](NC(=O)Cc3cccs3)[C@H]2SC1	2.57
SMILES	Dicer processing
Cc1ccsc1/C=C/c1nc(N)nc(-c2ccccc2O)n1	1.33
COc1cc(Cl)ccc1N/N=C(\C#N)C(N)=O	4.95*
COc1ccc(COC(=O)C2=C(C)NC3=C(C(=O)CCC3)C2c2cc(Cl)c(O)c(OC)c2)cc1 (stereo not given)	0.24
CC1CCN(C(=O)CCCC(=O)O)CC1	0.92
COc1cc(OC)cc(-c2nc3n(n2)C(c2ccccc2)C2=C(CCCC2=O)N3)c1 (stereo not given)	2.39
Cn1c(=O)c2c(N)c([N+](=O)[O-])c(=O)n(-c3ccccc3)c2n(C)c1=O	-4.58
Nc1ccc2oc(-c3cccc(Cl)c3)nc2c1	2.27
O=C(Oc1ccc(OC(=O)c2cccnc2)c(Cl)c1)c1cccnc1	0.98
Cc1cc(C)c(S(=O)(=O)Nc2ccc(O)cc2)c(C)c1	1.44
O=C(O)CCCC(=O)Nc1ccc2c(c1)C(=O)OC2	-4.82
COc1ccccc1NC(=O)Nc1c(SC)nsc1SC	-0.75
O=S(=O)(Nc1ncccn1)c1ccc(C(F)(F)F)cc1Cl	3.02*
c1csc(C2Nc3ccccc3N2)c1	0.24
O=c1oc2ccccc2c(O)c1-c1ccccc1	9.15
O=C(CSc1ncn[nH]1)Nc1ccc(F)cc1	-0.99
C(=N\Nc1nc2ccccc2s1)/c1ccco1	3.79*
NC(=O)c1c(NC(=O)Cn2nc(C(F)(F)F)c3c2CCCC3)sc2c1CCCC2	-1.14
O=C(c1cc2n(n1)C(C(F)(F)F)CC(c1ccc(Br)cc1)N2)N1CCOCC1 (stereo not given)	4.96*
O=C1NC(=S)S/C1=C/c1ccc(Sc2ccc(C(F)(F)F)cn2)c([N+](=O)[O-])c1	3.42*
N#Cc1cc(NC(=O)c2ccc(Cl)cc2)c(=O)n2c1sc1ccccc12	0.32
Cc1ccc(S(=O)(=O)n2c(=O)oc3cc(Cl)ccc32)cc1	16.1*
Cc1ccc(C(=O)CSc2n[nH]c(-c3ccco3)n2)c(C)c1	-0.59
Cn1c2c(c(=O)[nH]c1=O)C(c1ccc(F)cc1)C1=C(N2)c2ccccc2C1=O (stereo not given)	-0.29
COc1ccc(OC)c(CN2CCN(Cc3ccc(SC)cc3)CC2)c1	2.18
CSC1=C(C#N)C(=O)NC(c2ccccc2O)S1 (stereo not given)	-0.17
SMILES	Dicer processing
Cc1ccc2oc(-c3cc(Br)ccc3O)c(O)c(=O)c2c1	5.34*
CCOC(=O)C1=C(C)Nc2ncnn2C1c1ccc(N(CC)CC)cc1 (stereo not given)	2.06
Cc1[nH]c2ccccc2c1SCC(=O)NN	-0.4
CCOC(=O)c1c(C)n(CCO)c2ccc(O)cc12	1.93
CSC1=NCC(=O)N1CCc1c[nH]c2ccccc12	2.47
Cc1ccc(S(=O)(=O)Nc2ccc(O)c(Br)c2)cc1	1.43
COc1ccc(C(C)=O)cc1CS/C(=N/S(=O)(=O)c1ccccc1)Nc1cccc(F)c1	-1.78
CCOC(=O)C1=C(C)NC2=C(C(=O)CC(c3ccccc3)C2)C1c1ccccc1Cl (stereo not given)	3.74*
Cc1cc(C)c(S(=O)(=O)Nc2ccc(O)c(Sc3ncn[nH]3)c2)cc1C	7.3*
C#Cc1cccc(NC(=S)NNC(=S)Nc2cccc(C#C)c2)c1	8.88*
Nc1c(NCc2ccccc2)c(=O)c1=O	3.34*
